# High-throughput results from PubChem BioAssay.
# HT1080NT lethal – kills 2HG-producing HT-1080-NT fibrosarcoma cells. actives 1.6% (n = 360,000). Potency, µM (doses to about 46.1 µM), for the others: at the highest dose activity, negative = less viability, most hits filed as cytotoxic. HT-1080-NT fibrosarcoma viability, CellTiter-Glo ATP luminescence, 48 h;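 further: NT is the 2HG producing partner of a matched IDH1 knockdown line; 0% = DMSO-treated cells and -100% = media-only wells without cells; nearly all actives have a fitted effect of over 55% in size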
#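 HT-1080-NT fibrosarcoma cells (2HG-overproducing), 750 cells/well in RPMI with 5% FBS, dosed after 2 h and incubated 48 h at 37C. CellTiter-Glo luminescence normalized to DMSO and no-cell wells; concentration-response curves fitted and classed.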
# KB-3-1 cytotox – kills parental KB-3-1 adenocarcinoma cells; AID 1347075; actives 1.4% (n = 400,000); KB-3-1 viability, CellTiter-Glo ATP luminescence, 72 h; Potency, µM (series often up to 46.1 µM), usual class: cytotoxic; further: on the % scale 0 is the no-effect control and ±100 the full control effect; nearly all actives have a fitted effect of over 60% in size
#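 Luminescent ATP read-out (CellTiter-Glo) measures survival of drug-naive KB-3-1 cells after 72 h compound exposure at 37 °C. Titration series was screened from lowest to highest concentration, with DMSO vehicle plates as background controls.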
# KB-V1 MDR tox – KB-V1 MDR subline cytotoxicity; KB-V1 MDR cells viability, CellTiter-Glo, 72 h; Potency, µM (highest dose often 46.1 µM), usual class: cytotoxic; actives 3.4% (n = 400,000); further: on the % scale 0 is the no-effect control and ±100 the full control effect; nearly all actives have a fitted effect of over 60% in size
#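 qHTS viability screen in drug-selected KB-V1 MDR cells: 72 h compound treatment at 37 degrees C, ATP luminescence end point.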
# HT1080 IDH1KD tx – HT-1080 IDH1 knockdown cell toxicity (counter line). Potency, µM (highest dose often 46.1 µM), for inactives: at the highest dose activity, negative = toxicity, usual class: cytotoxic. AID 686971. HT-1080 IDH1 knockdown viability, ATP luminescence, 48 h. actives 2% (n = 360,000);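 further: 0% = DMSO wells and -100% = cell-free medium wells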
#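 In this qHTS, HT-1080 cells depleted of IDH1 are exposed for 48 h at 37 °C to compound titrations. Toxicity is scored from CellTiter-Glo luminescence, with DMSO as full viability and medium alone as none.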
# MCF10A rerep – inducers of DNA re-replication in MCF 10A breast cells; Potency, µM (series often up to 46.1 µM), for the others: at the top dose activity, positive = re-replication, hits mostly activators; MCF 10A DNA re-replication, Hoechst nuclear intensity, 48 h; AID 624296; actives 2.9% (n = 350,000); further: % of control where 0% means no effect; nearly all actives have a fitted effect of over 50% in size
# SW480 rerep – DNA re-replication induction in SW480 cells; Potency, µM (top dose mostly 46.1 µM), for inactives: at the highest dose re-replication activation, actives largely listed as activators; actives 1.8% (n = 340,000); SW480 DNA re-replication, Hoechst DNA content imaging, 48 h; AID 624297; further: % of control where 0% means no effect; nearly all actives have a fitted effect of over 55% in size
#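 Image-based read-out: total Hoechst fluorescence of nuclei (405 nm excitation, 500-530 nm emission), with hits raising the fraction of high-intensity nuclei. SW480 colon cells incubated 48 hr with compounds at 37 C.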
# The depositor's hits bear a star; i = inactive; ? = inconclusive; . = no result shown; [ ] = dose if it differs, or a comment. A selection: hits, their analogues and other compounds. The true share with any hit is near 7.9%. The call rests on the fitted dose curve; in most records, active means well fitted curve in the direction sought with a large enough effect; inconclusive means small, poorly fitted or top-dose-only effect, or another doubt; inactive means no such curve, though single readings can be large; an effect the other way counts as inactive or inconclusive. Potency means the concentration at half of the fitted maximal effect.
SMILES,HT1080NT lethal,KB-3-1 cytotox,KB-V1 MDR tox,HT1080 IDH1KD tx,MCF10A rerep,SW480 rerep
CC(=O)Nc1ccc(N=Cc2c(O)c3ccccc3oc2=O)cc1,0%,i,i,-5%,5%,-15%
O=C(Cn1ncn2c(cc3cc(F)ccc32)c1=O)NC1CCCCC1,.,i,i,.,.,.
CCc1cc2cc(C(=O)N3CCN(Cc4ccccc4)CC3)sc2s1,3%,21µM*,15µM*,2%,?,-8%
O=S(=O)(c1ccc(-c2cnc(C3CC3)o2)cc1)N1CCN(c2ccc(F)cc2)CC1,.,?,i,.,.,.
CCCCOc1ccc(NC2=NC3(CCCCC3)N=C(N)N2)cc1,?,15µM*,i,?,?,4%
Cc1cccn2c(=O)c3cc(C(=O)NCC4CCCO4)c(=N)n(C4CCCCC4)c3nc12 (stereo not given),-9%,i,i,-15%,18µM*,18µM*
COc1cc2c(Nc3ccc(Br)cc3F)ncnc2cc1OCC1CCN(C)CC1,.,.,.,.,27µM*,?
O=S(=O)(c1cccc(Cl)c1)N1CCSc2ccccc21,-1%,i,i,-1%,45%,115%
N#Cc1ccsc1NC(=O)CN1CCN(Cc2ccccc2)CC1,-1%,i,i,-1%,-6%,-2%
Cc1ccc(OCC(=O)N(Cc2nnc(-c3ccccc3Cl)o2)C2CC2)cc1C,7%,i,i,1%,7%,-22%
CN(Cc1ccccc1Br)C(=O)CSc1nnnn1C1CC1,9%,i,i,10%,6%,-13%
Cc1cc(C)c2c(c1)-c1c(ssc1=S)C(C)(C)N2C(=O)CSc1nncn1C,?,21µM*,23µM*,18µM*,?,-4%
CCCn1nnc(NC(=O)/C=C/c2ccco2)n1,20%,i,i,17%,30%,21µM*
O=C(NNS(=O)(=O)c1ccccc1)c1cnn(-c2ccccc2)c1-n1cccc1,?,i,16µM*,1%,5%,-2%
C[C@]12c3[nH]c4ccccc4c3CCN1C(=O)C(CC(=O)NCCc1ccccn1)C[C@@H]2C(=O)N1CCCCC1 (stereo not given in full),6%,i,i,0%,-9%,-40%
CNC(=O)C1CCC(Cn2c(=O)c3sccc3n(CC(=O)NCc3ccc(F)cc3)c2=O)CC1 (stereo not given),.,i,i,.,.,.
Cc1ccc(CN(C)C(=O)c2ccccc2Oc2ccccc2)o1,-6%,i,21µM*,-6%,7%,?
COc1ccc(C(CNC(=O)Cc2ccc(-c3ccccc3)cc2)N(C)C)cc1 (stereo not given),18µM*,i,i,21µM*,?,18µM*
N#Cc1c(-c2ccccc2)c(-c2ccccc2)nn(CC(=O)NNC(=O)Nc2ccc(Cl)c(Cl)c2)c1=O,21µM*,?,i,15µM*,?,?
O=C(NCc1noc2ccccc12)N1CCN(c2ccccc2)CC1,.,i,i,.,.,.
COc1ccc(/C=C2\Sc3ccc(C(=O)N4CCN(Cc5ccccc5)CC4)cc3N(C)C2=O)cc1OC,?,i,i,-24%,21µM*,?
O=C(N/N=C/c1ccc(N2CCCCC2)o1)c1ccccc1[N+](=O)[O-],-5%,i,i,?,5.8µM*,7.3µM*
COC(=O)CNC(=O)C1Nc2ccc(OC(F)(F)F)cc2C2C=CCC12 (stereo not given),0%,i,i,0%,?,2%
O=C(/C=C/c1c(F)cccc1Cl)c1ccc(O)cc1,?,?,i,?,3.3µM*,?
COc1ccc(CCNC(=O)c2ccc3c(c2)c(C)c(C)n3Cc2ccccc2)c(OC)c1OC,.,i,i,.,.,.
SMILES,HT1080NT lethal,KB-3-1 cytotox,KB-V1 MDR tox,HT1080 IDH1KD tx,MCF10A rerep,SW480 rerep
CC(=O)NCCNC(=O)c1cccc(NS(=O)(=O)c2ccc3c(c2)OCCO3)c1,12%,i,i,4%,-6%,-16%
CN(C(=O)COc1ccccc1C(=O)Nc1ccccc1)c1ccccc1,.,i,i,.,.,.
O=S(=O)(c1ccc(Cl)cc1)N1CCCC(c2nc(-c3ccc(F)cc3)no2)C1 (stereo not given),14%,i,i,11%,6%,12%[9.22 µM]
O=C(NCc1ccccn1)Nc1ccccc1F,18%,i,i,12%,-1%,-5%
CCc1nn(CCCC(=O)NC2CCCCC2C)c(=O)c2cc3occc3n12 (stereo not given),5%,?,?,4%,.,.
Cc1ccc(C)c(NC(=O)COc2cccc3c2CCN(Cc2ccccc2)C3=O)c1,1%,i,i,-1%,4%,4%
O=C(CNC(=O)c1ccccc1Cl)OCc1cc(=O)n2nc(C3CC3)sc2n1,.,i,i,.,.,.
CN(C)S(=O)(=O)c1ccc(C(=O)Nc2nc(-c3ccccc3)c(C(=O)c3ccccc3)s2)cc1,10%,i,16µM*,-4%,19%,-1%
O=C(C[n+]1cccc2cccc(O)c21)c1ccc(Br)cc1,.,i,i,.,.,.
CC(=O)N(Cc1ccc(Br)cc1)c1ccccc1C(=O)O,-1%,i,i,9%,-2%,2.6µM*
O=C1CC(=O)CC(c2ccccc2)C1,11%,i,i,4%,0%,-1%
CCC1=C/C(=C/c2sc3ccccc3[n+]2CC)CC(C)(C)C1,23µM*,?,?,?,?,?
CCOC(=O)c1[nH]c(C)c(/C(O)=C2\C(=O)C(=O)N(CCCN3CCOCC3)C2c2cccs2)c1C (stereo not given),9.2µM*,?,?,21µM*,9.2µM*,13µM*
Cc1ccc(NC(=S)Nc2nc(CC(=O)Nc3ccccc3)cs2)cc1,7.1µM*,i,i,7.9µM*,?,?
O=C(Nc1ccc2ccccc2c1)Nc1nnc(-c2ccccc2F)s1,.,?,i,.,.,.
